In PubChem BioAssay (Tox21):
“And” between values parts separate entries of the source, which are not always exact repeats. Identical values can stand only once. Records with an inconclusive call do not appear. Entries that show only a call come without a potency. Some structures have more than one record in an assay (separate samples or runs), and their calls can disagree. The source made the active and inactive calls. Calls come from the whole dose curve; as a rule, active = well fitted curve in the direction sought with a large enough effect in the repeat runs; inconclusive = weak or mixed curves; inactive = no such curve, though single readings can be large; an effect the other way counts as inactive or inconclusive.

Columns and labels:
[1] = Caspase-3/7 induction in HepG2 cells by small molecules, qHTS assay (AID 1346978); note: nearly all actives have a fitted effect of over 15% in size; note: potency is the fitted concentration of half-maximal effect
Procedure, shortened: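 Wild-type HepG2 cells, 2,000/well, settled 5 hr at 37 C and 5% CO2, then compound-treated for 17 hr; caspase-3/7 activity read by luminescent Caspase-Glo 3/7 after 30 min at room temperature.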

[2] = Caspase-3/7 induction in CHO-K1 cells by small molecules, qHTS assay (AID 1346980); note: nearly all actives have a fitted effect of over 15% in size; note: potency is the fitted concentration of half-maximal effect
Procedure, shortened: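 Wild-type CHO-K1 cells exposed to compounds for 17hr at 37 C, 5% CO2. Caspase-3/7 activity then measured by Caspase-Glo 3/7 luminescence after 30min at room temperature.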

[3] = Caspase-3/7 induction in HepG2 cells by small molecules, qHTS cell viability counter screen (AID 1346981); note: nearly all actives have a fitted effect of over 30% in size; note: potency is the fitted concentration of half-maximal effect; for activity change, negative = cytotoxicity: series mostly up to about 92 µM
Procedure, shortened: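 HepG2, WT, 2,000 cells/well; 5 hr pre-incubation 37 C/5% CO2; compound pin-transferred from DMSO; 16 hr exposure; CellTiter-Fluor, 1 hr; fluorescence read.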

[4] = molecular target: Nuclear receptor subfamily 1 group I member 2 (Homo sapiens) (UniProt O75469); assay: Human pregnane X receptor (PXR) small molecule agonists, qHTS assay (AID 1346982); note: nearly all actives have a fitted effect of over 35% in size; note: potency is the fitted concentration of half-maximal effect
Sequence of Nuclear receptor subfamily 1 group I member 2 (Homo sapiens) (O75469 whole entry, looked up): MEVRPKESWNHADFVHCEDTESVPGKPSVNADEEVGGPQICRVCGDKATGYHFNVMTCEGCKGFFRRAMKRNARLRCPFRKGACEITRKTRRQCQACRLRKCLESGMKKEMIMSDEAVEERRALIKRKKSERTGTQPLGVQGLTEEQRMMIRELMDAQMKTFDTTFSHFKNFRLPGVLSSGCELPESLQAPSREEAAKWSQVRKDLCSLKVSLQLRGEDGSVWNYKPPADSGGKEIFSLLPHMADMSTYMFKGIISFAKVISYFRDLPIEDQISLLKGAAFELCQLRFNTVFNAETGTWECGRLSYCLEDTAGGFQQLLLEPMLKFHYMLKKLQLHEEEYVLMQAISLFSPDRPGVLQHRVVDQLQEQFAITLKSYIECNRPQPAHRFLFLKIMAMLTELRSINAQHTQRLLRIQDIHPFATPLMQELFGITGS
Procedure, shortened: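 Luciferase signal from ONE-Glo (30 min, room temperature) measured activation of hPXR-driven CYP3A4 reporter expression in PXR-Luc HepG2 cells treated with compounds for 24 hr at 37 C.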

[5] = molecular target: Cytochrome P450 2C19 (Homo sapiens) (UniProt P33261); assay: Cytochrome P450 Family 2 Subfamily C Member 19 (CYP2C19) small molecule antagonists: luciferase reporter qHTS assay (AID 1671197); note: nearly all actives have a fitted effect of over 65% in size; note: potency is the fitted concentration of half-maximal effect; for activity change, negative = inhibition: series mostly up to about 120 µM
Sequence of Cytochrome P450 2C19 (Homo sapiens) (P33261 whole entry, looked up): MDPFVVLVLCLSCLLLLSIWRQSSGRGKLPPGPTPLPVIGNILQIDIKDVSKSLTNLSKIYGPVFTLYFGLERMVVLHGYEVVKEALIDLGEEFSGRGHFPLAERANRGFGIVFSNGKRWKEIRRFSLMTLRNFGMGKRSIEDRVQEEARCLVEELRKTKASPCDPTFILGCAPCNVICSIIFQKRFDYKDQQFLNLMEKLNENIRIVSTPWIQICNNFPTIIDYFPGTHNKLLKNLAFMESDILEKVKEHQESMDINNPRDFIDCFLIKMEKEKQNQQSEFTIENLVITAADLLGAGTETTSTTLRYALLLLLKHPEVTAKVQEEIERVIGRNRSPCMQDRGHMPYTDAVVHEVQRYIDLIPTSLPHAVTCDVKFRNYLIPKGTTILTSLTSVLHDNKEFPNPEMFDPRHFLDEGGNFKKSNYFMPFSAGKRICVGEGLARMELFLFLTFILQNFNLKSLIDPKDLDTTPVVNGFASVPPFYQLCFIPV
Procedure, shortened: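 P450-Glo CYP2C19 system: enzyme-substrate mix with compound 10 min at room temperature, then NADPH regeneration solution, 1 h at 37C. Proluciferin-to-luciferin conversion detected by luminescence after 20 min with detection reagent; ketoconazole as positive control.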

[6] = molecular target: Cytochrome P450 2C9 (Homo sapiens) (UniProt P11712); assay: Cytochrome P450 Family 2 Subfamily C Member 9 (CYP2C9) small molecule antagonists: luciferase reporter qHTS assay (AID 1671198); note: nearly all actives have a fitted effect of over 50% in size; note: potency is the fitted concentration of half-maximal effect; for activity change, negative = inhibition: series mostly up to about 120 µM
Sequence of Cytochrome P450 2C9 (Homo sapiens) (P11712 whole entry, looked up): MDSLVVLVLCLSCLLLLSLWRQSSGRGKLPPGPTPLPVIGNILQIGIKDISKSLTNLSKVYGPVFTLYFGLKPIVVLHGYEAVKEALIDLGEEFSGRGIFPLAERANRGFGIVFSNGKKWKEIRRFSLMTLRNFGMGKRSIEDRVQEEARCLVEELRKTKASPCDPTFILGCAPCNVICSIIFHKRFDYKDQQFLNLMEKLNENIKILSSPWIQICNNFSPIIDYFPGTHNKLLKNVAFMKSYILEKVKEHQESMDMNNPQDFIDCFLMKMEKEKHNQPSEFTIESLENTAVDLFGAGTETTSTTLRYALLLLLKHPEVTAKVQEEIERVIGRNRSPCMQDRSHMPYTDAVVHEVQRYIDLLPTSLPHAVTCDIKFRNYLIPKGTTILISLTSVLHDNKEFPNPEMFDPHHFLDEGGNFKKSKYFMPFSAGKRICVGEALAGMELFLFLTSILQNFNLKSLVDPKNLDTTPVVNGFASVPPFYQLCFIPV
Procedure, shortened: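 P450-Glo proluciferin substrate with CYP2C9 enzyme; 10 min RT preincubation, then NADPH regeneration 1 h at 37C; luciferin detection reagent 20 min RT, luminescence in relative luminescence units.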

[7] = molecular target: Cytochrome P450 1A2 (Homo sapiens) (UniProt P05177); assay: Cytochrome P450 Family 1 Subfamily A Member 2 (CYP1A2) small molecule antagonists: luciferase reporter qHTS assay (AID 1671199); note: nearly all actives have a fitted effect of over 50% in size; note: potency is the fitted concentration of half-maximal effect; for activity change, negative = inhibition: series mostly up to about 120 µM
Sequence of Cytochrome P450 1A2 (Homo sapiens) (P05177 whole entry, looked up): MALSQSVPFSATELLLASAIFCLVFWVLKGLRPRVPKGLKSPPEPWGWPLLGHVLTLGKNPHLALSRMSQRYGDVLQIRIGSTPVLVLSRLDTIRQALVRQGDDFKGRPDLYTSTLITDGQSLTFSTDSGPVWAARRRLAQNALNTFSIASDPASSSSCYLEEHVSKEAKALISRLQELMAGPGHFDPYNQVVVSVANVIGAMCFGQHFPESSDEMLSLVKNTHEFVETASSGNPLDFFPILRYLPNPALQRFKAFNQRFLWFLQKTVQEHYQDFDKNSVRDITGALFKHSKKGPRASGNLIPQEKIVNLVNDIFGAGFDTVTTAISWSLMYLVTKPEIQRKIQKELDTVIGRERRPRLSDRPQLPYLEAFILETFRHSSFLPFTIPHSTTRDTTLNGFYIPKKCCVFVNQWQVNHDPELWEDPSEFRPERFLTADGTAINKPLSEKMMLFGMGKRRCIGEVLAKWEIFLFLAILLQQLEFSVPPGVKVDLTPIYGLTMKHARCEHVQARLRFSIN
Procedure, shortened: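 P450-Glo CYP1A2, 1536-well qHTS: enzyme/proluciferin substrate + cpd (DMSO), 10 min RT; NADPH regen, 1 h RT; detection reagent, 20 min; luminescence, RLU.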

[8] = molecular target: Voltage-gated inwardly rectifying potassium channel KCNH2 (Homo sapiens) (UniProt Q12809); assay: Human Ether-a-go-go-Related Gene (hERG) channel small molecule antagonists: fluorescence cell-based qHTS assay (AID 1671200); note: nearly all actives have a fitted effect of over 50% in size; note: potency is the fitted concentration of half-maximal effect;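 for activity change, negative = inhibition: hERG-expressing U2OS cells given a thallium stimulus after FluxOR II dye loading; series mostly up to about 77 µM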
Sequence of Voltage-gated inwardly rectifying potassium channel KCNH2 (Homo sapiens) (Q12809 whole entry, looked up): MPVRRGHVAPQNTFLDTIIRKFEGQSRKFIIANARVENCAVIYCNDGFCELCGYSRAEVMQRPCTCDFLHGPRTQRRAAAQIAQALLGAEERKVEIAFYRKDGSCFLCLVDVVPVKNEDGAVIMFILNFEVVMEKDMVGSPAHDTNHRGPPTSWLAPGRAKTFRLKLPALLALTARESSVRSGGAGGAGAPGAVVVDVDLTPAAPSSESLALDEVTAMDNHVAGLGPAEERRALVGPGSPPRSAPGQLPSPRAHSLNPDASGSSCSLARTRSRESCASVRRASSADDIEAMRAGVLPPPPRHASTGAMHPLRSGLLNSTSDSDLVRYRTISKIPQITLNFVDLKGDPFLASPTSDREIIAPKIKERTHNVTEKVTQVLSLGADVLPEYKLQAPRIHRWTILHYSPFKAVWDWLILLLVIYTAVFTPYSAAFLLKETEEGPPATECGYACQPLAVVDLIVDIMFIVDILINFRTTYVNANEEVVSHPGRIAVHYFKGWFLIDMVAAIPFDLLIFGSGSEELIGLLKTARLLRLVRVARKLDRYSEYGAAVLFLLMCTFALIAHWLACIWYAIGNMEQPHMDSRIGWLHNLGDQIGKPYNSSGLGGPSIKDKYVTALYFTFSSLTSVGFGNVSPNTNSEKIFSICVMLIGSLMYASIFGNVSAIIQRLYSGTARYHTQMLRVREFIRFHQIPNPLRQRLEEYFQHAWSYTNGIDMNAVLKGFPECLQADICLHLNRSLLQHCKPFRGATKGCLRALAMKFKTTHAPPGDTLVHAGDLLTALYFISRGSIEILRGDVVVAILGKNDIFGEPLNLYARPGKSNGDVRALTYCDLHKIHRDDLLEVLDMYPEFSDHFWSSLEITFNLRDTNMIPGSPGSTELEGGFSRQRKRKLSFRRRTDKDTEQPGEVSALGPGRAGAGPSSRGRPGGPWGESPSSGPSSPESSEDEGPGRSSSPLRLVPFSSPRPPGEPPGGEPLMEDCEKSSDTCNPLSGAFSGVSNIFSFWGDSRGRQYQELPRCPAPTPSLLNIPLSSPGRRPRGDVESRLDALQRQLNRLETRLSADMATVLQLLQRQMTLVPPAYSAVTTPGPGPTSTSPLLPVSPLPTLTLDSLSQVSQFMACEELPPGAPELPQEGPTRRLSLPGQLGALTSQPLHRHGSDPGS
Procedure, shortened: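 hERG-U2OS cells plated overnight at 37 C, loaded with FluxOR II dye 1 h at RT in dark; after 10 min, thallium stimulus added. Fluorescence (480/540 nm) read kinetically for 2 min at 1 s intervals.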

[9] = Caspase-3/7 induction in CHO-K1 cells by small molecules, qHTS cell viability counter screen (AID 1346979); note: nearly all actives have a fitted effect of over 35% in size; note: potency is the fitted concentration of half-maximal effect
Procedure, shortened: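 Wild-type CHO-K1 cells (1,500/well) treated with compound after 5 h plating; after 16 h at 37C, viability read as CellTiter-Fluor fluorescence following 1 h reagent incubation, in the same wells as the caspase read.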

[10] = molecular target: Cytochrome P450 3A4 (Homo sapiens) (UniProt P08684); assay: Cytochrome P450 Family 3 Subfamily A Member 4 (CYP3A4) small molecule antagonists: luciferase reporter qHTS assay (AID 1671201); note: nearly all actives have a fitted effect of over 50% in size; note: potency is the fitted concentration of half-maximal effect; for activity change, negative = inhibition: series mostly up to about 120 µM
Sequence of Cytochrome P450 3A4 (Homo sapiens) (P08684 whole entry, looked up): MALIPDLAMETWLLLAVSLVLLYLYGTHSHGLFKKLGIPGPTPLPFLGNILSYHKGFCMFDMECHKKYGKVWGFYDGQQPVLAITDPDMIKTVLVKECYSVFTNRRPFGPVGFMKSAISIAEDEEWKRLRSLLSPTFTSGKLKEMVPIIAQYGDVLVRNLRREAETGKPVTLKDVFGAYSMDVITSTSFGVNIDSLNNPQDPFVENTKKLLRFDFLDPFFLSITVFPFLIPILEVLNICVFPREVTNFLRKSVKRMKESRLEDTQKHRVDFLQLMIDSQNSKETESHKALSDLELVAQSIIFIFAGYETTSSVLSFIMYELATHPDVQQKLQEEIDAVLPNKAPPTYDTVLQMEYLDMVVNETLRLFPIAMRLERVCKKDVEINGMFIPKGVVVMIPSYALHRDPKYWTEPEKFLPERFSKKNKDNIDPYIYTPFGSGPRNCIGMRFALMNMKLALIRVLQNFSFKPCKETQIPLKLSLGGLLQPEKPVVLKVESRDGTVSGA
Procedure, shortened: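 P450-Glo CYP3A4 luminescent assay: compounds preincubated 10 min at room temperature with enzyme and proluciferin substrate, NADPH regeneration added, 1 h room-temperature reaction, stopped with luciferin detection reagent; luminescence read after 20 min. Ketoconazole positive control.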

[11] = molecular target: Cytochrome P450 2D6 (Homo sapiens) (UniProt P10635); assay: Cytochrome P450 Family 2 Subfamily D Member 6 (CYP2D6) small molecule antagonists: luciferase reporter qHTS assay (AID 1671196); note: nearly all actives have a fitted effect of over 50% in size; note: potency is the fitted concentration of half-maximal effect; for activity change, negative = inhibition: series mostly up to about 120 µM
Sequence of Cytochrome P450 2D6 (Homo sapiens) (P10635 whole entry, looked up): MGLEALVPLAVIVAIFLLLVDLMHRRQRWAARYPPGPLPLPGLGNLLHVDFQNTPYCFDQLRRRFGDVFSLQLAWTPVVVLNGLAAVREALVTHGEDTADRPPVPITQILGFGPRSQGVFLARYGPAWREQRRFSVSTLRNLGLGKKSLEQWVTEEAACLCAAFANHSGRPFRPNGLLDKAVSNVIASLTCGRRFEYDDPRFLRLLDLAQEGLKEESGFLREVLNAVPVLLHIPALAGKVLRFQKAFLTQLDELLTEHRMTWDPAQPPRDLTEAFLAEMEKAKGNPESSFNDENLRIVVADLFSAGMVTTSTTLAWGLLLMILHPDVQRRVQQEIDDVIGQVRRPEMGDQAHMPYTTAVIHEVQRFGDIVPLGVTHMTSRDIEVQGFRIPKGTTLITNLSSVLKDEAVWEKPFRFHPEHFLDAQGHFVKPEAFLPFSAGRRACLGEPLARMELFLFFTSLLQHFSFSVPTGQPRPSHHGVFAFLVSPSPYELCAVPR
Procedure, shortened: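 Read-out is luminescence from luciferin formed by CYP2D6 turnover of a proluciferin substrate, recorded as relative luminescence units. Reactions ran 1 h at room temperature after NADPH regeneration solution was added.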

[12] = molecular target: Nuclear receptor subfamily 1 group I member 2 (Rattus norvegicus) (UniProt Q9R1A7); assay: Rat pregnane X receptor (rPXR) activation by small molecules, qHTS assay (AID 1346983); details: rPXR luciferase reporter cells, One-Glo luminescence, 24 h; stronger effect = higher value; note: nearly all actives have a fitted effect of over 20% in size
Sequence of Nuclear receptor subfamily 1 group I member 2 (Rattus norvegicus) (Q9R1A7 whole entry, looked up): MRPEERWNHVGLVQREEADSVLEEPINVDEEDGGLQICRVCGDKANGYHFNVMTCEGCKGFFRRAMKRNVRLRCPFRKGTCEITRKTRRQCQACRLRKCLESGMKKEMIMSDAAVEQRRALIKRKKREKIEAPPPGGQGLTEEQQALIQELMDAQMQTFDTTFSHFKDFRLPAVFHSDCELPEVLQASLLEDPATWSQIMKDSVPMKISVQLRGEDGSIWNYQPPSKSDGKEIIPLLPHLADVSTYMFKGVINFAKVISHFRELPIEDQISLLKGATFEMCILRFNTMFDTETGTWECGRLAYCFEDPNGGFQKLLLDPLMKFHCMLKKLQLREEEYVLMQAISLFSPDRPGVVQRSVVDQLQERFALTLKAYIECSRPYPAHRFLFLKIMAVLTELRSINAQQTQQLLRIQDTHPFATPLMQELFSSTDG
Procedure, shortened: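 Cell-based rPXR activation assay: rPXR cells, 2,000 per well, rested 5hr at 37 C, then exposed to compounds in DMSO for 24 hr at 37 C. Luciferase activity read by One-Glo luminescence after 30 min at room temperature.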

[13] = molecular target: Nuclear receptor subfamily 1 group I member 2 (Homo sapiens) (UniProt O75469); assay: CYP3A4 induction through human pregnane X receptor (PXR) by small molecules, qHTS assay (AID 1346984); note: nearly all actives have a fitted effect of over 40% in size; note: potency is the fitted concentration of half-maximal effect
Procedure, shortened: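 Luminescence readout: luciferase signal after One-Glo (30 min, room temperature), following 3 h at 37C with 3uM final Luciferin-IPA P450 substrate. Cells were DPX-2 (HepG2, PXR/CYP3A4-luc co-transfected) dosed for 24 h.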

[14] = molecular target: Nuclear receptor subfamily 1 group I member 2 (Homo sapiens) (UniProt O75469); assay: Human pregnane X receptor (PXR) activation by small molecules, qHTS assay (AID 1346985); note: nearly all actives have a fitted effect of over 40% in size
Procedure, shortened: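 DPX-2 cells (HepG2 co-transfected with a PXR response element and a CYP3A4-promoter luciferase construct) were seeded at 2,000 per well, rested 5 hr at 37C, then exposed to DMSO-dissolved compounds for 24 hr. Activation was read as luciferase luminescence.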

SMILES: O=C1Nc2ccccc2C1(c1ccc(O)cc1)c1ccc(O)cc1
- Potency [1]: inactive
- Potency [2]: inactive
- Potency [3]: inactive
- Potency [4]: 61.1 µM (active) and inactive
- Potency [5]: 17.8 µM (active) and 9.77 µM (active)
- Potency [6]: 6.33 µM (active) and 3.89 µM (active)
- Potency [7]: inactive
- Potency [8]: inactive

SMILES: CN1C(=O)c2ccc([N+](=O)[O-])cc2C1=O
- Potency [1]: inactive
- Potency [9]: inactive
- Potency [2]: inactive
- Potency [3]: inactive
- Potency [5]: 70.9 µM (active)
- Potency [7]: 20 µM (active)
- Potency [8]: inactive
- Potency [10]: 39.9 µM (active)

SMILES: COc1ccc(CCN(C)CCCC(C#N)(c2ccc(OC)c(OC)c2)C(C)C)cc1OC (stereo unspecified)
- Potency [11]: inactive
- Potency [5]: inactive
- Potency [6]: inactive
- Potency [7]: inactive

SMILES: C=C(C)C(=O)O
- Potency [9]: inactive
- Potency [2]: inactive
- Potency [3]: inactive
- Potency [4]: inactive
- Potency [11]: inactive
- Potency [5]: inactive
- Potency [6]: inactive
- Potency [7]: inactive
- Potency [8]: inactive
- Potency [10]: inactive

SMILES: NC(Cc1ccc(Cl)cc1)C(=O)O (stereo unspecified)
- caspase activation [1]: -0.871% [at 0.349 µM] (inactive)
- activity change, negative = cytotoxicity [9]: 10.4% [at 0.349 µM] (inactive)
- caspase-3/7 activation [2]: 1.39% [at 0.349 µM] (inactive)
- activity change, negative = cytotoxicity [3]: -2.01% [at 0.349 µM] (inactive)
- activation [4]: -5.94% [at 0.349 µM] (inactive)
- activity change, negative = inhibition [11]: -0.77% [at 0.435 µM] (inactive)
- activity change, negative = inhibition [5]: 18.5% [at 0.435 µM] (inactive)
- activity change, negative = inhibition [6]: 6.61% [at 0.435 µM] (inactive)
- activity change, negative = inhibition [7]: 10.8% [at 0.435 µM] (inactive)
- activity change, negative = inhibition [8]: 10.3% [at 0.29 µM] (inactive)
- activity change, negative = inhibition [10]: 0.0907% [at 0.435 µM] (inactive)

SMILES: CCCCCCCCCCCCc1ccccc1O
- Potency [9]: 53.8 µM (active) and 54.5 µM (active)
- Potency [2]: 60.3 µM (active) and 68.6 µM (active)
- Potency [3]: 60.3 µM (active) and 48.6 µM (active)
- Potency [4]: 6.03 µM (active)
- Potency [11]: inactive
- Potency [5]: 1.57 µM (active) and 3.17 µM (active)
- Potency [6]: 7.01 µM (active) and 11.2 µM (active)
- Potency [7]: 35.1 µM (active) and 31.7 µM (active)
- Potency [8]: inactive
- Potency [10]: 31.3 µM (active) and 63.3 µM (active)

SMILES: CC[C@@H](N)CO
- Potency [1]: inactive
- Potency [9]: inactive
- Potency [2]: inactive
- Potency [3]: inactive
- Potency [4]: inactive
- Potency [11]: inactive
- Potency [5]: inactive
- Potency [6]: inactive
- Potency [8]: inactive
- Potency [10]: inactive

SMILES: O=Nc1ccc(Nc2ccccc2)cc1
- Potency [9]: 7.74 µM (active) and 13.7 µM (active)
- Potency [2]: inactive
- Potency [4]: 61.4 µM (active) and 48.6 µM (active)
- Potency [11]: 28.4 µM (active) and 35.6 µM (active)
- Potency [5]: 5.67 µM (active) and 8.94 µM (active)
- Potency [6]: 14.2 µM (active) and 28.3 µM (active)
- Potency [7]: 16 µM (active) and 28.3 µM (active)
- Potency [8]: inactive
- Potency [10]: 8.99 µM (active) and 12.6 µM (active)

SMILES: CCN(CC)C(=S)SSC(=S)N(CC)CC
- Potency [1]: 611 nM (active) and 395 nM (active)
- Potency [9]: 137 nM (active) and 62.6 nM (active) and 376 nM (active)
- Potency [2]: inactive
- Potency [3]: inactive
- Potency [4]: 15.7 µM (active) and 10.6 µM (active)
- Potency [11]: 32.5 µM (active)
- Potency [6]: 6.33 µM (active) and 4.21 µM (active) and 4.36 µM (active)
- Potency [7]: 31.7 µM (active) and 21.3 µM (active) and 6.45 µM (active)
- Potency [8]: 41 µM (active) and inactive

SMILES: CC(C)(C)c1ccc(O)c(C(C)(C)C)c1
- Potency [1]: 30.5 µM (active) and 54.5 µM (active)
- Potency [9]: 60.9 µM (active) and 54.5 µM (active)
- Potency [4]: inactive
- Potency [11]: 19.9 µM (active)
- Potency [5]: 9.99 µM (active) and 17.8 µM (active)
- Potency [6]: 12.6 µM (active) and 11.2 µM (active)
- Potency [7]: 35.4 µM (active) and 56.4 µM (active)
- Potency [10]: 35.6 µM (active)

SMILES: Nc1ccc2cc3ccccc3cc2c1
- Potency [1]: inactive
- Potency [9]: inactive
- Potency [2]: inactive
- Potency [3]: inactive
- Potency [4]: 27.8 µM (active) and 21.7 µM (active)
- Potency [5]: 72.3 µM (active) and 35.6 µM (active)
- Potency [6]: 32.3 µM (active) and 31.7 µM (active)
- Potency [7]: 4.06 µM (active) and 2.24 µM (active)
- Potency [8]: inactive
- Potency [10]: 9.1 µM (active) and 12.6 µM (active)

SMILES: C=C(C)C1CC=C(C)C(OC(C)=O)C1 (stereo unspecified)
- Potency [9]: inactive
- Potency [2]: inactive
- Potency [3]: inactive
- Potency [4]: inactive
- Potency [11]: 28.1 µM (active) and inactive
- Potency [5]: inactive
- Potency [6]: inactive
- Potency [7]: inactive
- Potency [8]: inactive
- Potency [10]: inactive

SMILES: O=c1n(CC2CO2)c(=O)n(CC2CO2)c(=O)n1CC1CO1 (stereo unspecified)
- Potency [9]: 60.8 µM (active) and 48.6 µM (active)
- Potency [2]: inactive
- Potency [3]: 54.2 µM (active) and 48.6 µM (active)
- Potency [4]: 17.1 µM (active) and 13.7 µM (active)
- max activation [12]: -2.73% (inactive)
- Potency [13]: inactive
- Potency [14]: inactive
- Potency [11]: inactive
- Potency [5]: inactive
- Potency [8]: inactive
- Potency [10]: inactive

SMILES: O=C1OC2(c3ccc(O)cc3Oc3cc(O)ccc32)c2ccccc21
- Potency [1]: inactive
- Potency [2]: inactive
- Potency [4]: 21.7 µM (active) and inactive
- max activation [12]: 0.287% (inactive)
- Potency [13]: 14.1 µM (active)
- Potency [11]: inactive
- Potency [5]: 20 µM (active) and 4.9 µM (active)
- Potency [6]: 11.2 µM (active)
- Potency [7]: inactive
- Potency [8]: 15.5 µM (active) and inactive
- Potency [10]: inactive

SMILES: Nc1nc(=S)c2[nH]cnc2[nH]1
- Potency [1]: inactive
- Potency [9]: 5.31 µM (active) and 9.69 µM (active) and 3.76 µM (active)
- Potency [2]: inactive
- Potency [4]: inactive
- max activation [12]: -4.65% (inactive)
- Potency [13]: inactive
- Potency [14]: inactive
- Potency [11]: inactive
- Potency [5]: 30.9 µM (active)
- Potency [6]: 38.9 µM (active) and 71 µM (active) and 30.9 µM (active)
- Potency [7]: 30.9 µM (active) and 35.6 µM (active)
- Potency [10]: inactive
